# Test results: PubChem BioAssay (NCATS)
# Values joined by “and” are separate entries in the source; they are usually repeats but may differ in a detail not shown here. Identical values can stand only once. Results filed as inconclusive are left out. Entries that show only a call come without a potency. Unmarked numbers belong to inactive results. Active and inactive are the calls of the source. The call rests on the fitted dose curve; in most records, active means well fitted curve in the direction sought with a large enough effect; inconclusive means small, poorly fitted or top-dose-only effect, or another doubt; inactive means no such curve, though single readings can be large; an effect the other way counts as inactive or inconclusive.
# Columns and labels:
# [1] = system: KB-3-1; test: Cytotoxic Profiling of Annotated Libraries Using Quantitative High-Throughput Screening (AID 1296008); conditions: Five cell lines viability, CellTiter-Glo ATP luminescence, 48-72 h; max response: active compounds read low; further: nearly all actives have a fitted effect of over 60% in size
# Summary of the method: (§1)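 Cells exposed to compounds for 48 or 72 hr at 37 degrees Celsius. Viability read as ATP-coupled luminescence with CellTiter-Glo after 10 min at room temperature.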
# [2] = system: NIH3T3; test: as above; conditions: Five cell lines viability, CellTiter-Glo ATP luminescence, 48-72 h; max response: active compounds read low
# Summary of the method: as §1
# [3] = system: HACAT; test: qHTS assay to identify novel small-molecules to repurpose for Merkel cell carcinoma treatment (AID 1296009); conditions: MCC and control cell lines, CellTiter-Glo viability, 72 h; at 44.8 µM (top of the series) unless noted; further: nearly all actives have a fitted effect of over 60% in size; further: potency means the concentration at half of the fitted maximal effect
# Summary of the method: (§2)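 Dose-response viability screen; 72 hr exposure at 37 degree celsius; CellTiter-Glo added, 10 min room temperature, luminescence read; RLUs scaled between no-cell and DMSO wells.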
# [4] = system: MCC-13; test: as above; conditions: MCC and control cell lines, CellTiter-Glo viability, 72 h; series mostly up to 46 µM
# Summary of the method: as §2
# [5] = system: MCC-26; test: as above; conditions: MCC and control cell lines, CellTiter-Glo viability, 72 h; series mostly up to 46 µM
# Summary of the method: as §2
# [6] = system: MKL-1; test: as above; conditions: MCC and control cell lines, CellTiter-Glo viability, 72 h; series mostly up to 46 µM
# Summary of the method: as §2
# [7] = system: MKL-2; test: as above; conditions: MCC and control cell lines, CellTiter-Glo viability, 72 h; series mostly up to 46 µM
# Summary of the method: as §2
# [8] = system: UISO; test: as above; conditions: MCC and control cell lines, CellTiter-Glo viability, 72 h; series mostly up to 46 µM
# Summary of the method: as §2
# [9] = system: WaGa; test: as above; conditions: MCC and control cell lines, CellTiter-Glo viability, 72 h; series mostly up to 46 µM
# Summary of the method: as §2
# [10] = system: NIH3T3; test: as above; conditions: MCC and control cell lines, CellTiter-Glo viability, 72 h; series mostly up to 44.8 µM
# Summary of the method: as §2
# [11] = system: HEK293T; test: as above; conditions: MCC and control cell lines, CellTiter-Glo viability, 72 h; at 44.8 µM (top of the series) unless noted
# Summary of the method: as §2
# [12] = system: C33A; test: Primary qHTS to identify gynecologic anti-cancer compounds using libraries of approved drugs and bioactive compounds (AID 1345084); conditions: Gynecologic cancer cell panel viability, ATPlite luminescence, 48 h; series mostly up to 57.5 µM; further: nearly all actives have a fitted effect of over 55% in size
# Summary of the method: (§3)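 Luminescence from the ATPlite ATP-monitoring reagent indicates viable cell number; lower signal means cytotoxicity. Cells received compound 16 h after seeding and were exposed for 48 h across five concentrations.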
# [13] = system: CAOV3; test: as above; conditions: Gynecologic cancer cell panel viability, ATPlite luminescence, 48 h; series mostly up to 57.5 µM
# Summary of the method: as §3
# [14] = system: CASKI; test: as above; conditions: Gynecologic cancer cell panel viability, ATPlite luminescence, 48 h; series mostly up to 57.5 µM
# Summary of the method: as §3
# [15] = system: Es-2; test: as above; conditions: Gynecologic cancer cell panel viability, ATPlite luminescence, 48 h; series mostly up to 57.5 µM
# Summary of the method: as §3
# [16] = system: HeLa; test: as above; conditions: Gynecologic cancer cell panel viability, ATPlite luminescence, 48 h; series mostly up to 57.5 µM
# Summary of the method: as §3
# [17] = system: Hek293T; test: as above; conditions: Gynecologic cancer cell panel viability, ATPlite luminescence, 48 h, control line for the selectivity index; series mostly up to 57.5 µM
# Summary of the method: as §3
# [18] = system: JEG-3; test: as above; conditions: Gynecologic cancer cell panel viability, ATPlite luminescence, 48 h; series mostly up to 57.5 µM
# Summary of the method: as §3
# [19] = system: OV90; test: as above; conditions: Gynecologic cancer cell panel viability, ATPlite luminescence, 48 h; series mostly up to 57.5 µM
# Summary of the method: as §3
# [20] = system: PA-1; test: as above; conditions: Gynecologic cancer cell panel viability, ATPlite luminescence, 48 h; series mostly up to 57.5 µM
# Summary of the method: as §3
structure (smiles),measurement,setting,value
CC=C1C2C=C(C)CC1(N)c1ccc(=O)[nH]c1C2 (centres undefined),max response,[1],3.2%
same,max response,[2],-12.9%
same,outcome,[3],inactive
same,Potency,[4],inactive
same,Potency,[5],inactive
same,Potency,[6],inactive
same,Potency,[7],inactive
same,Potency,[8],inactive
same,Potency,[9],inactive
OC[C@H]1O[C@@H](Oc2ccc(O)cc2)[C@H](O)[C@@H](O)[C@H]1O,outcome,[1],inactive
same,outcome,[2],inactive
same,outcome,[3],inactive
same,Potency,[4],inactive
same,Potency,[5],inactive
same,Potency,[6],inactive
same,Potency,[7],inactive
same,Potency,[10],inactive
same,Potency,[8],inactive
same,Potency,[9],inactive
CC(C)(F)C[C@H](N[C@@H](c1ccc(-c2ccc(S(C)(=O)=O)cc2)cc1)C(F)(F)F)C(=O)NC1(C#N)CC1,max response,[1],7.07%
same,max response,[2],-18%
same,outcome,[3],inactive
same,Potency,[4],inactive
same,Potency,[5],inactive
same,Potency,[6],inactive
same,Potency,[7],inactive
same,Potency,[8],inactive
same,Potency,[9],inactive
COc1cc2ncn(-c3cc(OCc4ccccc4S(C)(=O)=O)c(C#N)s3)c2cc1OC,max response,[1],-2.12%
same,max response,[2],-0.819%
same,outcome,[3],inactive
same,Potency,[4],inactive
same,Potency,[5],inactive
same,Potency,[6],inactive
same,Potency,[7],inactive
same,Potency,[8],inactive
same,Potency,[9],inactive
O=C(O)C1=NC(C(=O)O)CC(C=CN2c3cc(O)c(OC4OC(CO)C(O)C(O)C4O)cc3CC2C(=O)O)=C1 (centres undefined),max response,[1],2.69%
same,max response,[2],3.64%
same,outcome,[3],inactive
same,outcome,[11],inactive
same,Potency,[4],inactive
same,Potency,[5],inactive
same,Potency,[6],inactive
same,Potency,[7],inactive
same,Potency,[8],inactive
same,Potency,[9],inactive
NS(=O)(=O)c1cc(Cl)c(Cl)c(S(N)(=O)=O)c1,max response,[1],1.19% and 6.82% and 0.356%
same,max response,[2],-19% and 0.0909%
same,outcome,[3],inactive
same,outcome,[11],inactive
same,Potency,[4],inactive
same,Potency,[5],inactive
same,Potency,[6],inactive
same,Potency,[7],inactive
same,Potency,[8],inactive
same,Potency,[9],inactive
same,Potency,[12],inactive
same,Potency,[13],inactive
same,Potency,[14],inactive
same,Potency,[15],inactive
same,Potency,[16],inactive
same,Potency,[17],inactive
same,Potency,[18],inactive
same,Potency,[19],inactive
same,Potency,[20],inactive
Cc1ccc(C2=Nc3ccc(Cl)cc3OC2)cc1,max response,[1],5.39%
same,max response,[2],-2.62%
same,outcome,[3],inactive
same,Potency,[4],inactive
same,Potency,[5],inactive
same,Potency,[6],14.8 µM (active)
CCCCN(CCCC)CC(O)c1cc(Cl)cc2c1-c1ccc(Cl)cc1C2=Cc1ccc(Cl)cc1 (centres undefined),max response,[1],3.8%
same,outcome,[2],inactive
same,outcome,[3],inactive
same,Potency,[4],inactive
same,Potency,[5],inactive
same,Potency,[6],inactive
same,Potency,[7],inactive
same,Potency,[10],inactive
same,Potency,[8],inactive
same,Potency,[9],inactive
C=C[C@@H]1CN2CCC1C[C@@H]2C(O)c1ccnc2ccc(OC)cc12 (some centres undefined),max response,[1],7.83%
same,max response,[2],0.497%
same,outcome,[3],inactive
same,Potency,[4],inactive
same,Potency,[6],inactive
same,Potency,[7],inactive
same,Potency,[8],inactive
same,Potency,[9],inactive
CCCCCCCCCCCCCCCC(=O)O[C@H]1[C@@H](O)[C@@H](O)[C@@H]([C@H](NC(=O)[C@@H]2C[C@@H](CCC)CN2C)[C@H](C)Cl)O[C@@H]1SC,outcome,[1],inactive
same,outcome,[2],inactive
same,outcome,[3],inactive
same,Potency,[4],inactive
same,Potency,[5],inactive
same,Potency,[6],inactive
same,Potency,[10],inactive
same,Potency,[8],inactive
same,Potency,[9],inactive
O=C(CC12CC3CC(CC(C3)C1)C2)Nc1cccc2nc(NCCNCCO)ccc12,max response,[1],-12.7%
same,outcome,[2],inactive
same,outcome,[3],inactive
same,Potency,[4],inactive
same,Potency,[5],inactive
same,Potency,[6],inactive
same,Potency,[10],inactive
same,Potency,[8],inactive
same,Potency,[9],inactive
same,Potency,[12],inactive
same,Potency,[14],inactive
same,Potency,[15],inactive
same,Potency,[16],inactive
same,Potency,[17],inactive
same,Potency,[18],inactive
same,Potency,[19],inactive
same,Potency,[20],inactive
Nc1[nH]nc2nnc(-c3c(-c4ccccc4)nn4ccccc34)cc12,outcome,[1],inactive
same,outcome,[2],inactive
same,outcome,[3],inactive
same,Potency,[4],inactive
same,Potency,[5],inactive
same,Potency,[6],inactive
same,Potency,[10],inactive
same,Potency,[8],inactive
same,Potency,[9],1.05 µM (active)
same,Potency,[12],inactive
same,Potency,[14],inactive
same,Potency,[15],inactive
same,Potency,[16],inactive
same,Potency,[17],inactive
same,Potency,[19],inactive
same,Potency,[20],inactive
O=C(Nc1cccc2c(=O)cc(-c3nn[nH]n3)oc12)c1ccc(OCCCCc2ccccc2)cc1,max response,[1],-16.8%
same,max response,[2],-4.19%
same,outcome,[3],inactive
same,Potency,[4],inactive
same,Potency,[5],inactive
same,Potency,[6],inactive
same,Potency,[9],inactive
same,Potency,[12],inactive
same,Potency,[14],inactive
same,Potency,[16],inactive
same,Potency,[17],inactive
same,Potency,[18],inactive
same,Potency,[20],inactive
N#CC(c1ccnc(NCCc2cccnc2)n1)c1nc2ccccc2s1 (centres undefined),max response,[1],8.21%
same,max response,[2],-3.33%
same,outcome,[3],inactive
same,Potency,[4],inactive
same,Potency,[6],inactive
same,Potency,[7],inactive
same,Potency,[8],inactive
CN(C)CCN(Cc1ccc(Cl)cc1)c1ccccn1,max response,[1],-16.5% and 0.769%
same,max response,[2],-1.04%
same,outcome,[3],inactive
same,Potency,[4],inactive
same,Potency,[5],inactive
same,Potency,[6],inactive
same,Potency,[7],inactive
same,Potency,[8],inactive
same,Potency,[12],inactive
same,Potency,[13],inactive
same,Potency,[14],inactive
same,Potency,[15],inactive
same,Potency,[16],inactive
same,Potency,[17],inactive
same,Potency,[18],inactive
same,Potency,[19],inactive
same,Potency,[20],inactive
